Compound activity: PubChem, several laboratories
Rows were chosen to be rich in hits. Some 2.8% of all compounds tested hit in one or more screens of this group.
TRPM1 prom inh: MITF TRPM1 promoter inhibition in SK-MEL-5 cells; SK-MEL-5 TRPM1 promoter luciferase, 24 h; inhibition, % at 12.5 µM; hit rate 0.83% among 330,000; AID 488899;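 active = mean inhibition across replicates of 60% or more, whatever share of single replicates reaches that level; inconclusive = some that reach 60%, reason not given; inactive = mean inhibition across replicates below 60%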
Shn3 inh set2: Schnurri-3 reporter inhibition in Clone20 osteoblasts; hit rate 0.52% among 360,000; inhibition, % at 12.5 µM; Clone20 osteoblast Shn3 3'UTR firefly luciferase, 24 h;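 active = mean inhibition of at least 75% with every replicate also reaching 75%; inconclusive = mean inhibition at least 75% but some replicate below; inactive = mean inhibition below 75%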
Peg3 promoter: inhibitors of Peg3 promoter; inhibition, % at 20 µM; HeLa PEG-Prom luciferase reporter, luminescence, overnight; hit rate 1.7% among 360,000;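 active = inhibition of at least 50% at 20 µM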
CF NFkB inh: inhibitors of cystic fibrosis induced NF-kB; inhibition, % at 5 µM; AID 588850; hit rate 0.86% among 360,000; KKLEB NF-kB-GFP reporter, PAF-induced, GFP fluorescence overnight;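 active = at least 50% inhibition at 5 µM, scaled per plate between neutral and stimulator controls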;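 note: PAF is a Pseudomonas aeruginosa culture filtrate used as stimulus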
KKLEB tox: counter-screen for CF NF-kB inhibitors: cytotoxicity; hit rate 0.36% among 360,000; KKLEB CF airway cells viability, ATPlite luminescence, overnight; stronger effect = lower value; cells stimulated with P. aeruginosa culture filtrate; activity change (cytotoxicity), % at 5 µM;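 active = corrected activity change at or below -50% at 5 µM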
HIF-2a block: blocks HIF-2a reporter activity. inhibition, % at 18.8 µM. 786-0 RCC cells HIF-2a reporter, luciferase luminescence, overnight. AID 624352. hit rate 0.72% among 360,000;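 active = inhibition of the luminescence signal of 40% or more relative to plate controls, in a single-dose primary screen at 18.75 µM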
Hits are given with their value; - = inactive; ? = inconclusive; . = no result given.

SMILES	TRPM1 prom inh	Shn3 inh set2	Peg3 promoter	CF NFkB inh	KKLEB tox	HIF-2a block
OCc1cn(-c2ccccc2)nc1-c1ccc(-c2nn(-c3ccccc3)cc2CO)cc1	-	-	-	-	-	-
COc1cc(C(=O)NCc2ccc3c(c2)OCO3)c([N+](=O)[O-])cc1OC	-	-	-	-	-	-
Cn1cc(S(=O)(=O)N2CCNCC2)cc1C(N)=O	-	-	-	-	-	-
COc1cc(/C=C2\C(=O)ON=C2c2ccccc2)cc(Cl)c1O	-	-	-	-	-	-
COc1cc(NS(=O)(=O)c2ccc(OC)c(OC)c2)cc(OC)c1	-	-	52	-	-	-
NC(Cc1ccc(F)cc1)c1csc(Nc2ccc(C(=O)c3ccccc3)cc2)n1 (stereo not drawn)	.	-	91	-	-	-
CCOc1ccc(/C=C2/SC(=S)N(CCC(=O)Nc3ccc(C(=O)O)cc3)C2=O)cc1	-	-	-	-	-	-
Cc1ccc(-c2cnc(C(O)c3cc(C)cc(C)c3)[nH]2)cc1 (stereo not drawn)	.	-	-	-	-	-
Cc1ccc(C(C)C)cc1NC(=O)Nc1ccc([N+](=O)[O-])cc1	-	87	-	-	-	-
O=C(Nc1ccc(N2CCN(C(=O)c3ccccc3)CC2)c(Cl)c1)c1ccc(Br)o1	-	-	50	-	-	-
CCN=C1S/C(=C\c2cc(OCC)c(O)cc2Br)C(=O)N1CC	-	-	51	-	-	-
CCOC(=O)Cn1c(S(=O)(=O)Cc2ccccc2Cl)nc(-c2ccccc2)c1-c1ccccc1	-	88.4	-	-	-	-
COc1c(CC=C(C)C)cc(C2CC(=O)c3c(O)cc(O)cc3O2)cc1CC=C(C)C (stereo not drawn)	-	90	-	-	-	-
Oc1ccc(C[C@H]2CN([C@@H](Cc3ccc(O)cc3)CN3CCC[C@@H]3CN3C(=S)NC[C@@H]3Cc3ccccc3)C(=S)N2CCc2ccccc2)cc1	.	-	-	-	-	-
Cc1nn(CC(=O)NCCCN2CCC(Cc3ccccc3)CC2)c(=O)c2cc(-c3ccccc3)nn12	?	-	100	-	-	-
CCc1nnc(SCC(=O)NC2CCCCC2)nc1CC	-	-	77	-	-	-
CCN(CC)CCNC1=NCCn2c1cc1cc(OC)ccc12	-	-	-	-	-	-
COCC(=O)N1CCC(Oc2ccc(C(=O)NCCc3ncccc3C)cc2)CC1	-	-	-	-	-	-
NC(COCc1ccccc1)c1csc(Nc2ccccn2)n1 (stereo not drawn)	.	-	-	-	-	-
Oc1c(C(Nc2nccs2)c2ccc(C(F)(F)F)cc2)ccc2cccnc12 (stereo not drawn)	79.9	-	68.2	-	-	86.9
CCOC(=O)C1=CC[C@@H](c2cc(OC)c(OC)c(OC)c2)N(S(=O)(=O)c2ccc(C)cc2)[C@H]1C(=O)OCC	-	-	-	-	-	-
CCCN(CCC)S(=O)(=O)c1ccc(C(=O)Nc2nc(-c3ccccc3)c(C(=O)OCC)s2)cc1	-	-	-	-	-	-
CN(C)C1CCN(Cc2cc(COCc3ccccc3)c3cccnc3c2O)C1 (stereo not drawn)	73.2	87.8	-	-	-	-
O=C(NCCN1CCOCC1)c1ccc(/C=C2\Sc3ccccc3N(Cc3ccccc3F)C2=O)cc1	-	-	59	-	-	-
CCOC(=O)N1CCN(S(=O)(=O)N2CCCC(C(=O)NCc3ccccc3OCC)C2)CC1 (stereo not drawn)	.	-	-	-	-	-
SMILES	TRPM1 prom inh	Shn3 inh set2	Peg3 promoter	CF NFkB inh	KKLEB tox	HIF-2a block
Cc1nc2c(-c3ccccc3)c(C)[nH]n2c(=O)c1Cc1ccccc1	-	-	-	-	-	-
CCOC(=O)c1c(CN2CCNCC2)nc2ccc(Cl)cc2c1-c1ccccc1	90	-	106	-	-	-
CC(C)CN1C(=S)SC(C)(C)C1n1oc(=O)n(-c2ccccc2)c1=O (stereo not drawn)	-	-	-	-	-	-
O=C1/C(=C/c2ccccc2F)SC(=S)N1CC(=O)N1CCCCC1c1cccnc1 (stereo not drawn)	-	-	75.6	73.8	-	-
CCCCCCCCCCOC(=O)Cn1c(COc2ccccc2OC)[n+](C)c2ccccc21	82.5	88.8	106.4	51.0	-54.4	42.4
CCOc1ccc(S(=O)(=O)N2CCN(C(=O)C3CCC3)CC2)cc1	-	-	-	-	-	-
CC(C)C[C@H]1CN=C(Nc2ccccc2)N1CC1CCC(C(C)(C)C)CC1 (stereo partly drawn)	?	-	103	-	-	-
CCc1ccc(/C=C2\SC(=S)N(CCC(=O)Nc3cc(C)on3)C2=O)cc1	-	-	-	-	-	82
CC(C)(C)c1ccc(/C=N/N2C(=O)CSC2=S)cc1	-	-	-	-	-	57
CC(C)c1ccc(OCc2ccc(C(=O)O)o2)cc1	-	-	51	-	-	49
Nc1nc(Cl)nc(N(c2ccccc2)c2ccccc2)n1	-	-	-	-	-	-
O=C(O)/C=C/c1ccc([N+](=O)[O-])o1	-	-	-	-	-	-
Cn1c(CCc2ccccc2)n[nH]c1=S	-	-	-	-	-	-
Cc1ccc(-c2nc3cnccn3c2Nc2c(C)cccc2C)o1	-	-	102	-	-	-
Cc1ccc(N=C2NC(=O)/C(=C/c3cccs3)S2)cc1C	-	-	-	52	-	-
O=C1/C(=C/c2ccc(F)cc2)SC(=S)N1CC(=O)N1CCCCC1c1cccnc1 (stereo not drawn)	-	-	102.9	-	-	-
COc1cc(CNCCc2ccccc2)cc(Cl)c1OCc1ccccc1	-	-	90	-	-	-
COc1ccc(CCNC(=O)c2cc3c(=O)n4ccccc4nc3n(Cc3ccco3)c2=N)cc1OC	-	-	73	-	-	-
O=C1/C(=C/c2ccccc2F)SC(=S)N1CCC(=O)N1CCCCC1CCO (stereo not drawn)	-	-	53	-	-	-
Cc1noc(C)c1COc1ccc(C(=O)N2CCN(S(=O)(=O)c3cccc(F)c3)CC2)cc1	-	-	-	-	-	-
Cc1ccc2c(c1)c1c3n2CCCNC3CCC1 (stereo not drawn)	-	-	-	-	-	-
CC(C)c1ccc(S(=O)(=O)/N=C2\C=C(NS(=O)(=O)c3ccccc3)C(=O)c3ccccc32)cc1	-	-	-	73.7	-	-
O=C1C2C3C=CC(C4CC34)C2C(=O)N1/N=C/c1ccc([N+](=O)[O-])o1 (stereo not drawn)	75	-	-	-	-	-
COc1ccc(N(CC(=O)Nc2cc([N+](=O)[O-])ccc2C)S(C)(=O)=O)cc1OC	-	-	-	-	-	-
Cc1cccc(Nc2nc(N)c([N+](=O)[O-])c(N3CCCC(C)C3)n2)c1 (stereo not drawn)	-	-	55	-	-	-
SMILES	TRPM1 prom inh	Shn3 inh set2	Peg3 promoter	CF NFkB inh	KKLEB tox	HIF-2a block
O=C(NC1CCCCC1)C(c1cccnc1)N(C(=O)CCl)c1ccc(F)cc1 (stereo not drawn)	87	-	69	-	-	-
COc1ccc(-c2nsc3c(N4CCCCC4)ncnc23)cc1	64.7	-	-	-	-62.0	59.8
Cn1c(=N)n(CC(=O)c2ccccc2)c2ccccc21	.	-	-	-	-	-
NC(Cc1ccc(Cl)cc1)c1csc(Nc2ccc(C(=O)c3ccccc3)cc2)n1 (stereo not drawn)	.	-	97	-	-	-
O=C(c1ccc(Cl)c([N+](=O)[O-])c1)N1CCN(c2ccccn2)CC1	-	-	-	-	-	-
Cc1cc(C)n(-c2ccc3cccc(NS(C)(=O)=O)c3n2)n1	62.1	90.1	58.6	-	-	-
